B1: unnamed (peptide)
chain: VNFRRIPTGPDSPPT

molecular target: AgAbp1; assay: SPOT peptide array binding signal intensity (averaged, normalized) (arbitrary units (background-subtracted, floor 0; scale differs between SH3 domains)); higher = stronger binding of the SH3 domain to the peptide
How it was run: (§1)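 GST-fused SH3 domains, from four yeast species, were produced in E. coli BL21(DE3) and captured on glutathione Sepharose. Membranes of cellulose carrying synthetic 15-mer peptides, in which cysteines had been replaced by serines, were exposed to each domain at 10 μg/ml overnight at 4°C in TBS-based blocking buffer. After anti-GST antibody, an HRP anti-mouse secondary and luminol, spots were imaged and quantified using Genespotter. Binding signal is normalized and background-subtracted spot intensity, averaged over replicates, in arbitrary units that differ between domains.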

Binder | SPOT peptide array binding signal intensity
B1 | ≤ 0

molecular target: AgBbc1; assay: as above
How it was run: as §1

Binder | SPOT peptide array binding signal intensity
B1 | 2.5

molecular target: AgBem1-D1; assay: as above
How it was run: as §1

Binder | SPOT peptide array binding signal intensity
B1 | 13

molecular target: AgBzz1-D1; assay: as above
How it was run: as §1

Binder | SPOT peptide array binding signal intensity
B1 | 23

molecular target: AgBzz1-D2; assay: as above
How it was run: as §1

Binder | SPOT peptide array binding signal intensity
B1 | 258

molecular target: AgCyk3; assay: as above
How it was run: as §1

Binder | SPOT peptide array binding signal intensity
B1 | ≤ 0

molecular target: AgFus1; assay: as above
How it was run: as §1

Binder | SPOT peptide array binding signal intensity
B1 | 45

molecular target: AgHof1; assay: as above
How it was run: as §1

Binder | SPOT peptide array binding signal intensity
B1 | 6

molecular target: AgHse1; assay: as above
How it was run: as §1

Binder | SPOT peptide array binding signal intensity
B1 | 132

molecular target: AgLsb1; assay: as above
How it was run: as §1

Binder | SPOT peptide array binding signal intensity
B1 | 0.5

molecular target: AgLsb4; assay: as above
How it was run: as §1

Binder | SPOT peptide array binding signal intensity
B1 | 5

molecular target: AgMyo5; assay: as above
How it was run: as §1

Binder | SPOT peptide array binding signal intensity
B1 | ≤ 0

molecular target: AgNbp2; assay: as above
How it was run: as §1

Binder | SPOT peptide array binding signal intensity
B1 | ≤ 0

molecular target: AgRvs167; assay: as above
How it was run: as §1

Binder | SPOT peptide array binding signal intensity
B1 | 3.17

molecular target: AgSho1; assay: as above
How it was run: as §1

Binder | SPOT peptide array binding signal intensity
B1 | 1

molecular target: AgSla1-D1-D2; assay: as above
How it was run: as §1

Binder | SPOT peptide array binding signal intensity
B1 | ≤ 0

molecular target: AgSla1-D3; assay: as above
How it was run: as §1

Binder | SPOT peptide array binding signal intensity
B1 | 0.5

molecular target: CaAbp1-D1; assay: as above
How it was run: as §1

Binder | SPOT peptide array binding signal intensity
B1 | ≤ 0

molecular target: CaAbp1-D2; assay: as above
How it was run: as §1

Binder | SPOT peptide array binding signal intensity
B1 | ≤ 0

molecular target: CaBbc1; assay: as above
How it was run: as §1

Binder | SPOT peptide array binding signal intensity
B1 | 6.75

molecular target: CaBem1-D1; assay: as above
How it was run: as §1

Binder | SPOT peptide array binding signal intensity
B1 | 6

molecular target: CaBzz1-D1; assay: as above
How it was run: as §1

Binder | SPOT peptide array binding signal intensity
B1 | 41

molecular target: CaBzz1-D2; assay: as above
How it was run: as §1

Binder | SPOT peptide array binding signal intensity
B1 | 16.5

molecular target: CaCyk3; assay: as above
How it was run: as §1

Binder | SPOT peptide array binding signal intensity
B1 | 6

molecular target: CaFus1; assay: as above
How it was run: as §1

Binder | SPOT peptide array binding signal intensity
B1 | 141

molecular target: CaHof1; assay: as above
How it was run: as §1

Binder | SPOT peptide array binding signal intensity
B1 | ≤ 0

molecular target: CaHse1; assay: as above
How it was run: as §1

Binder | SPOT peptide array binding signal intensity
B1 | 3.5

molecular target: CaLsb1; assay: as above
How it was run: as §1

Binder | SPOT peptide array binding signal intensity
B1 | ≤ 0

molecular target: CaLsb4; assay: as above
How it was run: as §1

Binder | SPOT peptide array binding signal intensity
B1 | 18.5

molecular target: CaMyo5; assay: as above
How it was run: as §1

Binder | SPOT peptide array binding signal intensity
B1 | 0.5

molecular target: CaNbp2; assay: as above
How it was run: as §1

Binder | SPOT peptide array binding signal intensity
B1 | 113

molecular target: CaRvs167; assay: as above
How it was run: as §1

Binder | SPOT peptide array binding signal intensity
B1 | 1.33

molecular target: CaRvs167-3; assay: as above
How it was run: as §1

Binder | SPOT peptide array binding signal intensity
B1 | 115

molecular target: CaSho1; assay: as above
How it was run: as §1

Binder | SPOT peptide array binding signal intensity
B1 | 94.5

molecular target: CaSla1-D1-D2; assay: as above
How it was run: as §1

Binder | SPOT peptide array binding signal intensity
B1 | ≤ 0

molecular target: CaSla1-D3; assay: as above
How it was run: as §1

Binder | SPOT peptide array binding signal intensity
B1 | ≤ 0

molecular target: ScAbp1; assay: as above
How it was run: as §1

Binder | SPOT peptide array binding signal intensity
B1 | 4

molecular target: ScBbc1; assay: as above
How it was run: as §1

Binder | SPOT peptide array binding signal intensity
B1 | 2

molecular target: ScBem1-D1; assay: as above
How it was run: as §1

Binder | SPOT peptide array binding signal intensity
B1 | ≤ 0

molecular target: ScBzz1-D1; assay: as above
How it was run: as §1

Binder | SPOT peptide array binding signal intensity
B1 | 6

molecular target: ScBzz1-D2; assay: as above
How it was run: as §1

Binder | SPOT peptide array binding signal intensity
B1 | 8.5

molecular target: ScCyk3; assay: as above
How it was run: as §1

Binder | SPOT peptide array binding signal intensity
B1 | 1.5

molecular target: ScFus1; assay: as above
How it was run: as §1

Binder | SPOT peptide array binding signal intensity
B1 | 30

molecular target: ScHof1; assay: as above
How it was run: as §1

Binder | SPOT peptide array binding signal intensity
B1 | 0.5

molecular target: ScHse1; assay: as above
How it was run: as §1

Binder | SPOT peptide array binding signal intensity
B1 | 278

molecular target: ScLsb1; assay: as above
How it was run: as §1

Binder | SPOT peptide array binding signal intensity
B1 | ≤ 0

molecular target: ScLsb2; assay: as above
How it was run: as §1

Binder | SPOT peptide array binding signal intensity
B1 | ≤ 0

molecular target: ScLsb3; assay: as above
How it was run: as §1

Binder | SPOT peptide array binding signal intensity
B1 | 79

molecular target: ScLsb4; assay: as above
How it was run: as §1

Binder | SPOT peptide array binding signal intensity
B1 | 11

molecular target: ScMyo3; assay: as above
How it was run: as §1

Binder | SPOT peptide array binding signal intensity
B1 | ≤ 0

molecular target: ScMyo5; assay: as above
How it was run: as §1

Binder | SPOT peptide array binding signal intensity
B1 | ≤ 0

molecular target: ScNbp2; assay: as above
How it was run: as §1

Binder | SPOT peptide array binding signal intensity
B1 | 35.5

molecular target: ScPex13; assay: as above
How it was run: as §1

Binder | SPOT peptide array binding signal intensity
B1 | 22.8

molecular target: ScRvs167; assay: as above
How it was run: as §1

Binder | SPOT peptide array binding signal intensity
B1 | 0.167

molecular target: ScSho1; assay: as above
How it was run: as §1

Binder | SPOT peptide array binding signal intensity
B1 | 96.5

molecular target: ScSla1-D1-D2; assay: as above
How it was run: as §1

Binder | SPOT peptide array binding signal intensity
B1 | ≤ 0

molecular target: ScSla1-D3; assay: as above
How it was run: as §1

Binder | SPOT peptide array binding signal intensity
B1 | 2.5

molecular target: SpAbp1-D1; assay: as above
How it was run: as §1

Binder | SPOT peptide array binding signal intensity
B1 | ≤ 0

molecular target: SpBbc1; assay: as above
How it was run: as §1

Binder | SPOT peptide array binding signal intensity
B1 | ≤ 0

molecular target: SpBzz1-D1; assay: as above
How it was run: as §1

Binder | SPOT peptide array binding signal intensity
B1 | 50

— the supplement of paper PMC4466140
